Measurements reported in PubChem BioAssay AID1159580 (chemical genetic matrix, 2015).
Several values for one entry are separate records, joined by “and”; a condition that tells them apart may be missing. Equal values may be shown once. Out of some 5,500 compounds screened, about 2,000 (36%) were called active. Not shown: some 18% with an inconclusive outcome. No stated cut-off is given here; in the data, active means normalized growth mostly below about 0.91 (no sharp cut-off); inconclusive means no clear call, values can overlap the other calls; inactive means mostly above about 0.92. The list shows a part of the results.

Assay: chemical genetic growth profiling, strain panel (AID 1159580);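 further: tested at 20 µM; growth read once vehicle control cultures reached saturation at 30 °C; 1 = growth at the plate median or of vehicle wells; lower values mean less growth of the strain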
Conditions: S. cerevisiae deletion strains, growth OD

Measured: normalized growth

CC(C)C(=O)Nc1ccc([N+](=O)[O-])c(C(F)(F)F)c1
inactive: locus YAL013W, strain DEP1, active compounds read low 0.995 | locus YAL021C, strain ccr4, active compounds read low 1.03 | locus YAL026C, strain drs2, active compounds read low 1.01 | locus YAL030W, strain snc1, active compounds read low 1.02 | locus YAL040C, strain CLN3, active compounds read low 0.959 | locus YBL061C, strain skt5, active compounds read low 1.02 | locus YBR009C, strain hhf1, active compounds read low 1.03 | locus YBR021W, strain FUR4, active compounds read low 0.929 | locus YBR023C, strain chs3, active compounds read low 1.03 | locus YBR171W, strain sec66, active compounds read low 1.04 | locus YBR229C, strain ROT2, active compounds read low 0.99 | locus YBR231C, strain swc5, active compounds read low 0.994 | locus YBR279W, strain paf1, active compounds read low 1.02 | locus YCL011C, strain gbp2, active compounds read low 1.02 | locus YCL016C, strain dcc1, active compounds read low 1.01 | locus YCL029C, strain bik1, active compounds read low 0.99 | locus YCL061C, strain MRC1 (second series), active compounds read low 0.999 | locus YCL069W, strain vba3, active compounds read low 1.02 | locus YCR088W, strain abp1, active compounds read low 1.01 | locus YDL005C, strain med2, active compounds read low 1.03 | locus YDL035C, strain GPR1, active compounds read low 0.993 | locus YDL040C, strain nat1, active compounds read low 1.02 | locus YDL074C, strain BRE1, active compounds read low 0.946 | locus YDL101C, strain DUN1, active compounds read low 0.993 | locus YDL134C, strain PPH21, active compounds read low 0.991 | locus YDL185W, strain tfp1, active compounds read low 0.98 | locus YDL192W, strain arf1, active compounds read low 0.977 | locus YDR001C, strain nth1, active compounds read low 1.02 | locus YDR069C, strain doa4, active compounds read low 1.02 | locus YDR101C, strain arx1, active compounds read low 0.969 | locus YDR137W, strain rgp1, active compounds read low 0.983 | locus YDR150W, strain NUM1, active compounds read low 0.994 and 0.998 | locus YDR159W, strain sac3, active compounds read low 1.03 | locus YDR162C, strain NBP2, active compounds read low 0.982 | locus YDR195W, strain ref2 1.07 | locus YDR297W, strain sur2, active compounds read low 1.01 | locus YDR318W, strain mcm21, active compounds read low 0.964 | locus YDR334W, strain swr1, active compounds read low 1.01 | locus YDR335W, strain msn5, active compounds read low 1.03 | locus YDR363W, strain ESC2, active compounds read low 1.05 | locus YDR388W, active compounds read low 0.961 | locus YDR392W, strain spt3, active compounds read low 0.999 | locus YDR502C, strain sam2, active compounds read low 0.96 | locus YEL003W, strain gim4, active compounds read low 1.02 | locus YEL037C, strain rad23, active compounds read low 1.02 | locus YEL061C, strain CIN8 (second series), active compounds read low 1.01 | locus YEL061C, strain CIN8, active compounds read low 0.993 | locus YER002W, strain NOP16, active compounds read low 0.972 | locus YER015W, strain faa2, active compounds read low 1.02 | locus YER016W, strain bim1, active compounds read low 1.01 | locus YER110C, active compounds read low 0.979 | locus YER111C, strain swi4, active compounds read low 1.03 | locus YER155C, strain BEM2 (second series), active compounds read low 0.993 | locus YER155C, strain BEM2, active compounds read low 0.985 | locus YER167W, strain BCK2, active compounds read low 0.969 | locus YFR010W, strain ubp6, active compounds read low 1.04 | locus YGL078C, strain dbp3, active compounds read low 0.984 | locus YGL086W, strain mad1, active compounds read low 0.984 | locus YGL167C, strain pmr1, active compounds read low 1.03 | locus YGL173C, strain kem1, active compounds read low 1.03 | locus YGL227W, strain vid30, active compounds read low 1.03 | locus YGL240W, strain doc1, active compounds read low 1.01 | locus YGL248W, strain PDE1, active compounds read low 0.988 | locus YGL253W, strain hxk2, active compounds read low 1.02 | locus YGR078C, strain PAC10, active compounds read low 0.992 and 0.982 | locus YGR135W, strain pre9, active compounds read low 0.968 | locus YGR229C, strain SMI1, active compounds read low 0.978 | locus YGR252W, strain gcn5, active compounds read low 0.916 | locus YHR013C, strain ard1, active compounds read low 0.995 | locus YHR027C, strain rpn1, active compounds read low 1.04 | locus YHR030C, strain SLT2, active compounds read low 0.994 and 0.977 | locus YHR079C, strain IRE1 (second series), active compounds read low 0.975 | locus YHR079C, strain IRE1, active compounds read low 0.964 | locus YHR094C, strain hxt1, active compounds read low 0.98 | locus YHR129C, strain ARP1, active compounds read low 0.981 | locus YHR142W, strain chs7, active compounds read low 1.03 | locus YHR200W, strain rpn10, active compounds read low 0.963 | locus YIL066C, strain RNR3, active compounds read low 0.986 | locus YIL073C, strain SPO22, active compounds read low 0.98 | locus YIL125W, strain kgd1, active compounds read low 0.983 | locus YIR030C, strain dcg1, active compounds read low 0.973 | locus YJL092W, strain hpr5, active compounds read low 1.03 | locus YJL095W, strain BCK1 (second series), active compounds read low 1.01 | locus YJL095W, strain BCK1, active compounds read low 0.958 and 0.976 | locus YJL115W, strain asf1, active compounds read low 1.03 | locus YJL129C, strain trk1, active compounds read low 1.04 | locus YJL134W, strain LCB3, active compounds read low 0.986 | locus YJL154C, strain vps35, active compounds read low 1.02 | locus YJL164C, strain tpk1, active compounds read low 1.02 | locus YJL166W, strain qcr8, active compounds read low 1.02 | locus YJL168C, strain set2, active compounds read low 0.977 | locus YJL187C, strain SWE1 (second series), active compounds read low 0.988 | locus YJR043C, strain POL32, active compounds read low 0.967 | locus YJR066W, strain TOR1, active compounds read low 0.92 | locus YJR075W, strain HOC1, active compounds read low 0.98
